We go through 15 compounds from publication PMC5540273 (PLoS ONE, 2017).

Common to all, as to details: concentration: 1 μM, replicates: in singlicate; n = 1
The subject of assay [1] is T1, PKAC-beta.
T1 construct: gene PRKACB

Assay [2] concerns PKMYT1.
In assay [3] the test system is PKN1.
The subject of assay [4] is PKN2.
For assay [5], the system named is PLK1.
The subject of assay [6] is PLK2.
The subject of assay [7] is PLK3.
Assay [8] relates to PLK4.
Assay [9] relates to PRKCD.
For assay [10], the system named is PRKCE.
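Note: KINOMEscan kinase panel screen.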

For `Cc1c(Cn2c3ccccc3n3c(=O)cc(N4CCOCC4)nc23)cccc1C(F)(F)F` [GSK2306394], the “%Inh” value in [1] stood at 0%; in assay [2], 0%; in assay [3], 100%; in assay [4] it was 0%; in [5], 0%; in [6] it was 0%. Moreover, the “%Inh” value in assay [7], in assay [8], in assay [9] and in assay [10] was 0% each time.

As to `CC(=O)c1c(C)c2cnc(Nc3ccn(C)n3)nc2n(C2CCCC2)c1=O`, the “%Inh” value in assay [1] turned out to be 0%; in [2], 0%; in [3] it was 0%; in assay [4], 0%; in assay [5] it was 0%; in assay [6], 8%. Moreover, the “%Inh” value in assay [7] worked out at 0%; in assay [8], 15%; in assay [9], 0%; in assay [10] it was 0%.

As for `O=C(Nc1n[nH]c2nc(-c3ccco3)c(Br)cc12)C1CCN(Cc2ccccc2)C1.O=C(O)[C@H](O)[C@@H](O)C(=O)O` (stereo not drawn) [SB-742034], the “%Inh” value came out at 15% in [1]; 8% in [2]; 0% in assay [3]; 41% in assay [4]; 3% in assay [5]; 24% in assay [6]. Moreover, the “%Inh” value in assay [7] was 5%; in assay [8], 22%; in assay [9], 35%; in assay [10], 1%.

Turning to `COc1nccc(-c2c(-c3ccc(F)cc3)ncn2CCCN2CCOCC2)n1` [SB-282852], the “%Inh” value worked out at 16% in [1]; 0% in assay [2]; 0% in assay [3]; 0% in assay [4]; 0% in assay [5]; 0% in [6]. In addition, the “%Inh” value in assay [7] stood at 13%; in assay [8] it was 20%; in assay [9] it was 38%; in assay [10] it was 0%.

Take `COC(=O)c1cccc(NC(=O)NC2CCN(c3ccnc(Nc4ccc(OC)cc4)n3)C2)c1` (stereo not drawn) [GSK1379746]: the “%Inh” value is on record as 0% in [1]; 0% in assay [2]; 11% in [3]; 0% in assay [4]; 0% in [5]; 0% in assay [6]. The “%Inh” value in assay [7] is 0%; in [8] it was 0%; in [9], 0%; in assay [10], 8%.

Consider `CNc1nc(-c2ccc3c(N)n[nH]c3c2)cc(N2C[C@@H](C(=O)NC3CCCCC3)OC[C@H]2C)n1` [GSK2375584], for which the “%Inh” value in [1] is reported as 10%; in [2], 0%; in assay [3], 29%; in assay [4] it was 0%; in assay [5] it was 3%; in [6], 0%. The “%Inh” value was 1% in assay [7], 1% in assay [8], 8% in assay [9] and 8% in [10].

`CNc1cc(-c2ccc3c(N)n[nH]c3c2)nc(N)n1` [GSK2224810]: the “%Inh” value was 0% in assay [1]; 4% in [2]; 10% in assay [3]; 0% in assay [4]; 0% in assay [5]; 0% in assay [6]. In addition, the “%Inh” value is given as 0% in assay [7], 5% in assay [8], 0% in assay [9] and 15% in assay [10].

With `Cl.Cl.Cl.N#Cc1ccc(CCNc2nccc(-c3cccc(CN4CCNCC4)c3)n2)cc1` [GSK2137462], the “%Inh” value came out at 5% in assay [1]; 18% in assay [2]; 0% in assay [3]; 2% in assay [4]; 5% in [5]; 5% in [6]. The “%Inh” value in [7] is reported as 0%; in assay [8], 6%; in [9], 18%; in assay [10], 76%.

As for `NS(=O)(=O)c1cccc(N/C=C2\C(=O)Nc3ccc(S(=O)(=O)Cc4c(Cl)cccc4Cl)cc32)c1` [GSK398099], the “%Inh” value in assay [1] is given as 0%; in assay [2], 5%; in assay [3], 38%; in assay [4], 0%; in assay [5], 1%; in assay [6], 0%. In addition, the “%Inh” value is listed as 0% in assay [7], 18% in assay [8], 0% in [9] and 11% in assay [10].

For `COc1cc2ncnc(Nc3cccc(Br)c3)c2cc1OC.Cl` [GI230329], the “%Inh” value turned out to be 0% in assay [1]; 0% in assay [2]; 0% in assay [3]; 0% in assay [4]; 2% in assay [5]; 0% in [6]. Moreover, the “%Inh” value worked out at 0% in assay [7], 0% in assay [8], 3% in assay [9] and 11% in assay [10].

Turning to `O=c1cc(N2CCOCC2)nc2n(Cc3cccc(Cl)c3Cl)c3ccccc3n12` [GSK2299009], the “%Inh” value in assay [1] is on record as 11%; in assay [2], 32%; in assay [3], 21%; in assay [4], 0%; in assay [5], 0%; in assay [6], 0%. Also, the “%Inh” value is recorded as 0% in [7], 7% in assay [8], 32% in assay [9] and 3% in assay [10].

In the case of `Cc1ccccc1Cn1ccn2c(=O)cc(N3CCOCC3)nc12` [GSK2269905], the “%Inh” value in assay [1] came out at 1%; in [2] it was 0%; in assay [3], 0%; in [4], 0%; in assay [5], 0%; in assay [6], 0%. In addition, the “%Inh” value in [7] stood at 0%; in assay [8] it was 0%; in assay [9], 0%; in [10] it was 7%.

For `COc1cccc(C2=C(Nc3cc(Cl)c(O)c(Cl)c3)C(=O)NC2=O)c1` [SB-390767], the “%Inh” value was determined as 0% in assay [1]; 4% in [2]; 0% in assay [3]; 0% in [4]; 0% in assay [5]; 0% in assay [6]. The “%Inh” value was found to be 0% in assay [7], 0% in [8], 0% in assay [9] and 28% in assay [10].

In the case of `CSc1ccc(-c2nc3n(c2-c2ccncc2)CCC3)cc1` [SKF-105561], the “%Inh” value was determined as 18% in [1]; 5% in assay [2]; 0% in [3]; 12% in assay [4]; 1% in assay [5]; 29% in assay [6]. Also, the “%Inh” value in assay [7] is 6%; in assay [8], 2%; in [9], 9%; in assay [10] it was 23%.

`COc1ccc(CSc2nnc(-c3ccc4ncsc4c3)o2)cc1C(F)(F)F`: the “%Inh” value in assay [1] came to 1%; in assay [2] it was 22%; in assay [3], 0%; in [4], 0%; in [5], 0%; in assay [6], 4%. In addition, the “%Inh” value is 0% in assay [7], 2% in assay [8], 13% in assay [9] and 0% in assay [10].
